Results filed as inconclusive are left out. Calls of active or inactive are those of the source. The call rests on the fitted dose curve; in most records, active means well fitted cell-killing curve with a large enough effect in the repeat runs; inconclusive means weak or mixed curves, or effect the other way; inactive means no such curve, though single readings can be large or run the other way.

The nature of the experiment: qHTS assay for small molecule activators of the heat shock response signaling pathway - cell viability counter screen (AID 743209). Further: nearly all actives have a fitted effect of over 50% in size. As to conditions: HSE-bla HeLa viability, CellTiter-Glo luminescence, 5 h; series mostly up to 62.6 µM. An excerpt: U.S. Tox21 Program National Center for Advancing Translational Sciences [NCATS] NIH Chemical Genomics Center [NCGC] U.S. Environmental Protection Agency [EPA] National Institutes of Environmental Health Sciences [NIEHS] National Toxicology Program [NTP] U.S. Food and Drug Administration [FDA] Tox21 Assay Overview: Various chemicals, environmental and physiological stress conditions may lead to the activation of heat shock response/ unfolded protein response (HSR/UPR). There are three heat shock transcription factors (HSFs) (HSF-1, -2, and -4) mediating transcriptional regulation of the human HSR. To identify the compounds that activate HSR signaling, HSE-bla HeLa cell line (Invitrogen, Carlsbad, CA, USA) containing a beta-lactamase reporter gene under the control of the heat shock response elements was used to screen Tox21 10K compound library. The cytotoxicity of the Tox21 compound library against the HSE-bla HeLa cell line was tested in parallel by measuring the cell viability using CellTiter-Glo assay (Promega, Madison, WI) in the same wells.
Tox21 Assay Protocol Summary: The CellSensor HSE-bla HeLa cells (Invitrogen, Carlsbad, CA, USA) were dispensed at 1500 cells/6uL/well into 1536-well black wall/clear bottom plates using a Multidrop combi (Thermo Fisher Scientific, Waltham, MA) dispenser. After the assay plates were incubated at 37 C and 5% CO2 overnight, 23 nL of compounds dissolved in DMSO, positive controls or DMSO only was transferred to the assay plate by a Pintool station (Kalypsys, San Diego, CA). The plates were incubated at 37 C for 5 h. After 1 uL of LiveBLAzerTM B/G FRET substrate was added using a Flying Reagent Dispenser (FRD, Beckman Coulter, Indianapolis, IN, USA), the plates were incubated at room temperature for 2.5 h, and fluorescence intensity was measured by an Envision plate reader (PerkinElmer, Shelton, CT). For cell viability readout that measures cytotoxicity, 3 ul/well of CellTiter-Glo reagent was added into the assay plates using a FRD. After 30 min incubation at room temperature, the luminescence intensity in the plates was measured using a ViewLux (PerkinElmer) plate reader.
Take `OC1OC[C@@H](O)[C@H](O)[C@H]1O` (stereo not given in full): the result was inactive.
On to `NS(=O)(=O)c1cc(C2(O)NC(=O)c3ccccc32)ccc1Cl` (stereo not given), for which the compound was called inactive.
As for `Cc1cc(C)cc(OCC2CNC(=O)O2)c1` (stereo not given), the compound was called inactive.
As to `CCn1cc(C(=O)O)c(=O)c2cc(F)c(N3CCN(C)CC3)cc21`, the call was inactive.
In the case of `O=C(O)C1CCC1`, the compound was classed as inactive.
As for `NC(N)=NS(=O)(=O)c1ccc(N)cc1`, the call was inactive.
Take `CC(C)CCCC(C)CCCC(C)CCCCC(C)CCCC(C)CCCC(C)C` (stereo not given): the outcome was inactive.
The result for `Fc1ccccc1-c1ccccc1` reads “inactive”.
Consider `CCCCCCOC(=O)c1ccccc1O`, for which the outcome was inactive.
For `c1ccc(SCCSc2ccccc2)cc1`, the compound was classed as inactive.
As for `CC(=O)NC(Cc1ccccc1)C(=O)O` (stereo not given), the result was inactive.
The entry for `CCCCC1CCCCC(=O)O1` (stereo not given) is “inactive”; for `CC(=O)c1ccc(C)cc1` it is “inactive”; for `O=C(O)CCNC(=O)c1ccc(N=Nc2ccc(O)c(C(=O)O)c2)cc1` it is “inactive”.
As for `CC1=CCC2C(C1)C2(C)C` (stereo not given), the compound was classed as inactive.
As to `CCC(=O)Nc1cccc(N)c1`, the compound was called inactive.
The entry for `Cc1c(F)cc2c(=O)c(C(=O)O)cn3c2c1CCC3C` (stereo not given) is “inactive”; for `CC(C)[C@H](N)C(=O)OCCOCn1cnc2c(=O)[nH]c(N)nc21` it is “inactive”.
In the case of `O=C(O)c1ccccc1S`, the result was inactive.
The entry for `OC/C=C/c1ccccc1` is “inactive”; for `CC(C)CCCC(C)NCCC(C)C` (stereo not given) it is “inactive”; for `CC(C)CCOC(=O)CC(C)C` it is “inactive”.
Take `C/C=C1\C(=O)C[C@H]2[C@@H]3CCC4=CC(=O)CC[C@]4(C)[C@H]3CC[C@]12C`: the outcome was inactive.
For the compound `Nc1cc(N)cc(C(=O)O)c1`, the call was inactive.
In the case of `C[C@H](O)C(=O)Nc1c(I)c(C(=O)NC(CO)CO)c(I)c(C(=O)NC(CO)CO)c1I`, the call was inactive.
As for `O=C(O)Cc1cc(I)c(Oc2cc(I)c(O)c(I)c2)c(I)c1`, the outcome was inactive.
`C[N+](C)(C)CC[N+]1(C)Cc2c(Cl)c(Cl)c(Cl)c(Cl)c2C1`: the call was inactive.
As for `CCCc1ccccc1O`, the outcome was inactive.
Turning to `C#CC(O)CCCCC` (stereo not given), the compound was classed as inactive.
The entry for `Nc1ncnc2c1ncn2Cc1c(F)cccc1Cl` is “inactive”; for `CO[Si](CCCNCCC[Si](OC)(OC)OC)(OC)OC` it is “inactive”; for `C=C(C)C(=O)NCCCN(C)C` it is “inactive”.
The result for `CO` reads “inactive”; that for `CCCCOCC(C)OCC(C)O` (stereo not given), “inactive”; that for `COCc1ccc(COC)cc1`, “inactive”.
On to `NC(=O)c1ncn([C@@H]2O[C@H](CO)[C@@H](O)[C@H]2O)c1N`, for which the compound was classed as inactive.
Turning to `N#CCN(CC#N)CCN(CC#N)CC#N`, the result was inactive.
The entry for `Oc1ccc2c(c1)OC[C@@H](N1CCC(O)(c3ccc(F)cc3)CC1)[C@H]2O` is “inactive”; for `CC(O)CN(CCCN(C)C)CCCN(C)C` (stereo not given) it is “inactive”; for `O=C1OC(=O)c2cc([N+](=O)[O-])ccc21` it is “inactive”.

For the origin of these results see PubChem BioAssay (Tox21).
